S2 tox = viability counter-screen for ATXN expression inhibitors; S2 cells (HEK-293 line with an ATXN2-luciferase reporter) viability, CellTiter-Fluor protease fluorescence, 24 h; Potency, µM (doses to about 56.7 µM), usual class: cytotoxic; 0.49% of 400,000 active; also: nearly all actives have a fitted effect of over 40% in size
TGFb inhibitor = blocks TGF-b signaling; HepG2 CAGA-GFP TGF-b/SMAD3 reporter, GFP fluorescence, 18 h; TGF-beta stimulated, 500 pg/mL final; Potency, µM (highest dose often 46.1 µM), for inactives: top-dose activity, negative = inhibition, actives largely listed as inhibitors; 1.2% of 410,000 active; also: % is scaled to controls: 0 for no effect and ±100 for the full control effect; nearly all actives have a fitted effect of over 65% in size
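HEPG2 CAGA-GFP reporter cells (1000/well, DMEM with 1% FBS) received compounds, then recombinant TGF-beta at 500 pg/mL final for 18 hours at 37 degrees C. Per-cell GFP summed per well was normalised to unstimulated and stimulated DMSO controls before curve fitting.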
HepG2 tox = counter-screen for TGF-b inhibitors: cytotoxicity in HepG2 cells. AID 588856. Potency, µM (series often up to 46.1 µM), inactives show at the highest dose activity change, negative = cytotoxicity, hits mostly cytotoxic. HepG2 CAGA-GFP viability, ATP luminescence, 18 h. 0.76% of 410,000 active
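HepG2 CAGA-GFP cells (1000/well, DMEM with 1% FBS) received compound, then TGF-beta at 500 pg/mL final, and were incubated 18 hours at 37 degrees C. Viability was read by CellTiter-Glo luminescence. Media-only wells were set as complete cell-killing and DMSO as no toxicity.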
ATXN2 expr inh = reduces ATXN2 reporter expression in HEK-293 cells. HEK-293 ATXN2-luciferase reporter, luminescence, 24 h. 0.72% of 360,000 active. Potency, µM (titrated, usually from 57 µM), for the others: at the top dose activity change, negative = inhibition, hits mostly inhibitors. AID 1745845; also: % is scaled to controls: 0 for no effect and ±100 for the full control effect; nearly all actives have a fitted effect of over 55% in size
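ATXN2-luciferase reporter cells (luciferase flanked by upstream and downstream ATXN2 gene portions) were treated 24 h at 37 °C with compounds at up to 57 uM. SteadyGlo luminescence gave expression; GF-AFC fluorescence gave viability.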
HT1080NT lethal = kills 2HG-producing HT-1080-NT fibrosarcoma cells | 1.6% of 360,000 active | HT-1080-NT fibrosarcoma viability, CellTiter-Glo ATP luminescence, 48 h | Potency, µM (top dose mostly 46.1 µM), inactives show at the highest dose activity, negative = less viability, most hits filed as cytotoxic;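 also: NT is the 2HG producing partner of a matched IDH1 knockdown line; 0% = DMSO-treated cells and -100% = media-only wells without cells; nearly all actives have a fitted effect of over 55% in size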
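Toxicity toward the 2HG-producing NT line was scored as %Activity, normalised to DMSO and no-cell wells, from CellTiter-Glo luminescence after 48 hours' treatment.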
HT1080 IDH1KD tx = kills HT-1080 cells with IDH1 knockdown; 2% of 360,000 active; HT-1080 IDH1 knockdown viability, ATP luminescence, 48 h; Potency, µM (doses to about 46.1 µM), without a hit: at the top dose activity, negative = toxicity, actives largely listed as cytotoxic;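 also: 0% = DMSO wells and -100% = cell-free medium wells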
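Luminescent ATP read-out (CellTiter-Glo, 10 min at room temperature) after 48 h compound exposure at 37 °C gave viability of IDH1-knockdown HT-1080 cells. Activity was normalised to DMSO and cell-free wells, then fitted as concentration-response curves.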
* = called active by the depositor; i = inactive; ? = inconclusive; . = no result given; [ ] = remark or other dose. The list is not random: actives were taken first. Their share in the collection is about 3.8%. Calls follow the shape of the dose curve; as a rule, active = well fitted curve in the direction sought with a large enough effect; inconclusive = small, poorly fitted or top-dose-only effect, or another doubt; inactive = no such curve, though single readings can be large; an effect the other way counts as inactive or inconclusive. Potency is read from the fitted curve at half-maximal effect.

SMILES	S2 tox	TGFb inhibitor	HepG2 tox	ATXN2 expr inh	HT1080NT lethal	HT1080 IDH1KD tx
Cc1ccc(NC(=O)CC2Nc3ccccc3NC2=O)cc1Cl (stereo not drawn)	i	?	-46.9%	-36.4%	20.6µM*	20.6µM*
CCCC(=O)N1CCN(c2ccc(NC(=O)c3ccc([N+](=O)[O-])o3)cc2)CC1	i	?	-90.5%	-15.9%	13µM*	6.51µM*
COc1cc(C(=O)NN=Cc2ccc(N(C)C)cc2)cc(OC)c1OC	i	-25.1%	-3.4%	.	3.66µM*	2.91µM*
Cc1nn(-c2ccccc2)c(C)c1/C=N/Nc1nc2ccccc2[nH]1	?	?	-45.7%	-9.2%	?	18.4µM*
COc1cc2c(cc1OC)C(=O)C(Br)CC2 (stereo not drawn)	?	?	15.8µM*	.	?	?
Cc1ccc(NC(=O)C2=CC(c3cccs3)=NS(=O)(=O)N2C)cc1	i	?	-35.9%	-16.3%	-1.3%	-8.0%
Cc1cccc(NC(=O)c2ccc([N+](=O)[O-])o2)c1C	i	?	-40.2%	-2.2%	23.1µM*	18.4µM*
COc1ccccc1OC(C)C(=O)Nc1c(C(=O)c2ccc(Cl)cc2)oc2ccccc12 (stereo not drawn)	i	1.6%	-1.4%	15.3%	.	.
c1cc(SC2CCCCC2)cc(-c2nc3cnccn3c2NC2CCCCC2)c1	.	-16.6%	15.8µM*	?	?	?
O=C(Nc1cccc(F)c1)N(Cc1ccc(Cl)cc1)CC(O)C(F)(F)F (stereo not drawn)	?	?	-59.0%	?	20.6µM*	?
Cc1[nH]c2ccccc2c1/C=C/c1cnc2ccccc2n1	.	-28.1%	-30.1%	.	.	.
C[N+](C)(CCCCCC[N+](C)(C)C1c2ccccc2-c2ccccc21)C1c2ccccc2-c2ccccc21	i	.	.	.	.	.
Cc1cnc(NS(=O)(=O)c2ccc(N)cc2)nc1	i	.	.	-2.8%	.	.
COc1cc(C(=O)N(Cc2cc3ccc(C)cc3nc2N(C)C)C2CC2)cc(OC)c1OC	i	.	.	.	.	.
N=c1n(Cc2ccccc2)c2ccccc2n1CC(O)COc1ccc(Cl)cc1Cl (stereo not drawn)	.	?	11.2µM*	-15.7%[11.3 µM]	29.1µM*	11.6µM*
ClC(Cl)c1nnc(-c2ccccc2)c(-c2c[nH]c3ccccc23)n1	i	12.6µM*	-57.1%	-18.8%	4.4%	0.0%
CCOc1ccc(N(CC)C(=O)c2cc3c(s2)-c2ccccc2OC3)cc1	i	?	-32.2%	?	.	.
COc1cccc(CNc2nc(NC(C)C)nc3ccsc23)c1OC	?	?	-46.5%	-31.6%	14.6µM*	-19.0%
Cc1ccccc1NC(=O)c1ccc(N(Cc2ccccc2)S(C)(=O)=O)cc1	.	?	-65.9%	?	.	.
Cc1noc(C)c1CCC(=O)N1CCOc2ccc(CN3CCN(c4ccccn4)CC3)cc2C1	i	.	.	.	.	.
CCCCCNC(=O)C(=O)NCC(c1ccc2c(c1)OCO2)N1CCOCC1 (stereo not drawn)	.	0.0%	0.2%	.	.	.
CCOc1ncccc1C(=O)NCc1ccc(OC)cc1	i	11.9%	-7.7%	-17.4%	?	8.91µM*
CCN(c1ccccc1)S(=O)(=O)c1ccc(Cl)c(NC(=O)CN(C)C2CCN(C)CC2)c1	i	0.6%	-43.2%	-18.1%	?	23.1µM*
COc1ccc(N=Nc2nc(-c3ccccc3)c(-c3ccccc3)[nH]2)cc1	?	?	5.3%	-5.0%	-8.8%	-2.4%
Cc1ccc(CN2CCOc3ccc(CN4CCC(Oc5cccnc5)CC4)cc3C2)o1	i	.	.	.	.	.
CCOC(=O)c1ccccc1NC(=O)Cn1c(=O)n(CCCC(=O)NCc2ccc3c(c2)OCO3)c(=O)c2ccccc21	i	-11.5%	11.9%	14.2%	.	.

Screening data: PubChem BioAssay, National Center for Advancing Translational Sciences (NCATS)
